Measured potencies and affinities stand elsewhere. A number with no mark means an inactive call. Calls of active or inactive are those of the source.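 Rule for the calls: active = fitted EC50 under 30 µM, or percent of control over 300% when no usable fit; inactive = the rest.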

This assay deals with Estrogen receptor (Homo sapiens) (UniProt P03372). Briefly: potentiators of ERα–SRC-1 coactivator binding, dose response, biochemical, TR-FRET, ERα LBD (AID 737). The settings on record: TR-FRET ER-alpha LBD / SRC-Cy5 coactivator recruitment; at 12.5 µM; active compounds read high. Background: In TR-FRET formats the signal depends on donor and acceptor labels being close together.
Sequence of Estrogen receptor (Homo sapiens) (P03372 whole entry, looked up, the tested form may be a part): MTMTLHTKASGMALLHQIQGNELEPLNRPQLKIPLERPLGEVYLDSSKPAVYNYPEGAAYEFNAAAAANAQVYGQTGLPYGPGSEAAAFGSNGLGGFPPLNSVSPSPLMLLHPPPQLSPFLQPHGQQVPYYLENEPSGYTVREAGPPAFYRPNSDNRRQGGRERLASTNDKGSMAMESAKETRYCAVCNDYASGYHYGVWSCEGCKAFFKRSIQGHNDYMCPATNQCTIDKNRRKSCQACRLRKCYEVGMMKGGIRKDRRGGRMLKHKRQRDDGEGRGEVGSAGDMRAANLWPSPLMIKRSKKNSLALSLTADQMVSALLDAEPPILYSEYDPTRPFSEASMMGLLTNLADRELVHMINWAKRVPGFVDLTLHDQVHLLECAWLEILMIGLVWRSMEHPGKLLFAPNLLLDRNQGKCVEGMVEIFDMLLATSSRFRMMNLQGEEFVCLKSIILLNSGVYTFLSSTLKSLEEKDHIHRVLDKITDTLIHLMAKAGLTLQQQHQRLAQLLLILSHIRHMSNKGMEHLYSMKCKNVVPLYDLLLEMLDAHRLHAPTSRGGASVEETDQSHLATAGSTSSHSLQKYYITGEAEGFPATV
For the compound `CCOC(=O)c1sc(NC(=O)c2ccc3ncsc3c2)nc1C`, the percent of control was 349% (active).
As to `CCOC(=O)c1c(NC(=O)CSc2nnc(-c3ccccc3)o2)sc(C(C)=O)c1C`, the percent of control was 305% (active).
Consider `O=C(Cc1ccc(Cl)cc1)Nc1ccc2oc(-c3ccncc3)nc2c1`, for which the percent of control was 207%.
On to `O=C(COC(=O)C(O)c1ccccc1)c1ccc2c(c1)OCCO2` (stereo not drawn), for which the percent of control was 108%.
As to `Cc1ccc(C)n1-c1cccc(C(=O)O)c1`, the percent of control is 26.6%.
In the case of `O=C(Nc1ccc(-c2noc(-c3cccs3)n2)cc1)c1cccnc1`, the percent of control is 208%.
For `COc1ccc(OC)c(C(=O)CSc2nnc(-c3ccc(OC)c(OC)c3)o2)c1`, the percent of control is 662% (active).
Take `O=C(c1cc2ccccc2oc1=O)N(Cc1ccco1)Cc1cccs1`: the percent of control is 110%.
In the case of `Cc1ccc(S(=O)(=O)c2nc(S(C)(=O)=O)sc2NCC2CCCO2)cc1` (stereo not drawn), the percent of control was 136%.
Under `CCOC(=O)N1c2ccccc2C=CC1OCC` (stereo not drawn) stands 152%.
As to `Cc1ccc(NC(=O)CSc2nnc(Cn3c(=O)sc4ccccc43)n2C)cc1Cl`, the percent of control is 165%.
With `CCOC(=O)Cn1c(-c2nonc2NC(=O)c2ccccc2F)nc2ccccc21`, the percent of control is 218%.
In the case of `COc1ccc(-c2c(C#N)c(C)nc3c2C(=O)c2ccccc2-3)cc1`, the percent of control was 239%.
